What was measured:
Assay in all cases: PBM binding z-score (relative to random genomic background probes); higher = stronger binding; sequences stand for … in GC…GCGATTGACAGCGTAGAATGAAGG
[1] = system: PPARg:RXRa DBDmut IVT, anti-RXR (DBD mutation: RXRa K156A/R161A, NR concentration 270 nM, RXRa partner concentration 90 nM)
Outline: (§1)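 On custom Agilent 4×180K arrays, double-stranded probes with 34-nt variable regions carried direct-repeat seeds, single-nucleotide variants, half-site ablations or random human genomic background. Ligand-free nuclear receptor dimers were applied for 1 h, and binding was read with antibodies against each partner (one per run). Binding z-scores come from regression-normalized fluorescence, with the random background probes as reference.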

[2] = system: PPARg:RXRa IVT, anti-PPARg (NR concentration 270 nM, RXRa partner concentration 90 nM)
Outline: as §1

[3] = system: PPARg DBDmut:RXRa IVT, anti-PPARg (DBD mutation: PPARg1 K132A/R137A, NR concentration 270 nM, RXRa partner concentration 90 nM)
Outline: as §1

[4] = system: PPARg DBDmut IVT, anti-PPARg (DBD mutation: PPARg1 K132A/R137A, NR concentration 270 nM)
Outline: as §1

[5] = system: PPARg homodimer (NR concentration 180 nM)
Outline: as §1

[6] = system: PXR:RXRa (NR concentration 270 nM, RXRa partner concentration 90 nM)
Outline: as §1

[7] = system: PXR homodimer (NR concentration 270 nM)
Outline: as §1

[8] = system: RARa:RXR (NR concentration 270 nM, RXRa partner concentration 90 nM)
Outline: as §1

[9] = system: RARa homodimer (NR concentration 270 nM)
Outline: as §1

[10] = system: RARb:RXRa (NR concentration 270 nM, RXRa partner concentration 90 nM)
Outline: as §1

[11] = system: RARb homodimer (NR concentration 270 nM)
Outline: as §1

[12] = system: RARg:RXRa (NR concentration 270 nM, RXRa partner concentration 90 nM)
Outline: as §1

[13] = system: RARg homodimer (NR concentration 270 nM)
Outline: as §1

[14] = system: RXRa DBDmut IVT, anti-RXR (DBD mutation: RXRa K156A/R161A, NR concentration 90 nM)
Outline: as §1

[15] = system: RXRa homodimer (NR concentration 180 nM)
Outline: as §1

[16] = system: THRa:RXRa (NR concentration 90 nM, RXRa partner concentration 90 nM)
Outline: as §1

[17] = system: THRa homodimer (NR concentration 90 nM)
Outline: as §1

[18] = system: VDR homodimer (NR concentration 270 nM)
Outline: as §1

Row | Sequence | PBM binding z-score [1] | PBM binding z-score [2] | PBM binding z-score [3] | PBM binding z-score [4] | PBM binding z-score [5] | PBM binding z-score [6] | PBM binding z-score [7] | PBM binding z-score [8] | PBM binding z-score [9] | PBM binding z-score [10] | PBM binding z-score [11] | PBM binding z-score [12] | PBM binding z-score [13] | PBM binding z-score [14] | PBM binding z-score [15] | PBM binding z-score [16] | PBM binding z-score [17] | PBM binding z-score [18]
1 | CCTACTGGGCCACGAAAGGTCATTGATTCAGTGA | 5.99 | 5.95 | 0.883 | -0.339 | 4.26 | 5.45 | 2.06 | 5.9 | 1.7 | 4 | 4.53 | 4.73 | 4.37 | 0.61 | 5.18 | 3.67 | 0.798 | 2.59
2 | TTACCATGGTGAGCTGAGGTCGTTGATCCAACTC | -0.23 | 0.397 | -0.517 | -0.449 | -0.916 | 1.87 | -0.0892 | 1.14 | -0.905 | 0.272 | 0.61 | 0.0619 | -0.479 | -0.0297 | 0.594 | 2.81 | 1.14 | 1.7
3 | CAAACTAGGTCAAGAGGTCAGAGTCCGCTTCCCG | 8.57 | 8.53 | 2.77 | 1.17 | 6.51 | 5.04 | 0.812 | 6.67 | 3.26 | 5.15 | 5.42 | 7.29 | 7.22 | 2.53 | 6.9 | 3.88 | 2.15 | 3.34
4 | AGAACGAGGGCACGCTGAGTTGATATCAGAGTAG | 4.16 | 3.89 | 0.683 | -0.135 | 0.168 | 1.44 | 0.106 | 0.865 | -0.122 | 2.5 | 1.18 | 2.05 | 2.32 | 2.08 | 1.32 | 1.89 | -0.269 | 1.71
5 | CCTTACGGGTCACTCCAGGTTATCGCATCGGAGT | 2.41 | 3.83 | -0.0167 | -0.117 | 1.35 | 4.65 | 0.118 | 3.01 | 0.208 | 3.55 | 3.25 | 4.44 | 4.23 | 1.07 | 4.36 | 5.13 | 0.863 | 1.57
6 | TAGCCTAGGTCATTGAGCCAGTATAGTACGCATC | 1.41 | 2.41 | 0.454 | 0.0795 | 0.0834 | 1.53 | -0.111 | 2.18 | -0.419 | 3.6 | 2.68 | 3.9 | 4.06 | 1.72 | 2.9 | 2.79 | 0.737 | 1.03
7 | TAGCCTCGGTCATGGGCCAGTATACCACGCGAAC | -0.58 | 0.53 | -0.301 | -1 | -0.0918 | -0.176 | -0.497 | 0.0375 | -0.653 | 2.42 | 1.72 | 1.72 | 2.42 | -1.4 | 0.378 | 0.05 | -0.217 | -0.408
8 | TCATATATGTAATACAGGTGAAAGTCGGCATCTA | 2.42 | 2.27 | 1.39 | 1.75 | 0.745 | 0.801 | 0.494 | 1.41 | 0.947 | 0.42 | 0.413 | 0.595 | 0.586 | 1.59 | 1.13 | 0.578 | 0.0633 | 0.192
9 | GCAGACAAGTGAAACGCAGGTAACTCAGGGTGGC | -0.601 | -0.398 | -0.525 | -1.2 | -0.82 | -0.683 | -0.723 | -0.207 | -0.732 | -1.75 | -1 | -0.267 | -0.436 | -0.633 | 0.115 | 0.682 | -0.967 | -0.593
10 | CCTTTTAGTTGACCATAAGGGCAACCGAAGCTCG | 0.494 | 1.26 | 0.935 | 0.61 | 1.45 | 0.87 | 0.536 | 0.957 | 1.78 | 1.86 | 2.13 | 1.55 | 1.08 | 0.818 | 0.506 | 1.8 | 1.51 | 0.92
11 | TAGCCTAGGTCATGCGGGCCGGTATAGTGTCGGC | 1.61 | 2.8 | -0.135 | -0.829 | 1.05 | 1.04 | -0.496 | 2.14 | -0.545 | 3.61 | 2.61 | 3.71 | 4.32 | 0.444 | 3.02 | 2.97 | 0.888 | 0.344
12 | CCTATTAGTTGACCATAAGGTCAACCGAAGCTCG | 1.02 | 2.48 | 2.56 | 1.37 | 4.93 | 4.62 | 2.57 | 5.3 | 3.95 | 3.72 | 4.8 | 4.83 | 4.07 | 1.77 | 4.39 | 4.27 | 5.15 | 3.25
13 | TGTTGTAGATCAGCAGGTTAAGAAAGCTGGCCAA | -1.12 | -0.254 | -0.00533 | -1.02 | -0.701 | -0.454 | -0.604 | -0.71 | -0.587 | -0.157 | -0.378 | -0.266 | -0.294 | -1.38 | -0.118 | -0.32 | -1.04 | -0.583
14 | TCATATAGGTATATGCTAGGTGAAAGTCCGATCT | 2.4 | 1.07 | 0.908 | 1.63 | 0.436 | 0.612 | 0.215 | 0.893 | 0.379 | 0.145 | 0.347 | 0.291 | 0.277 | 1.6 | 0.588 | 1.23 | 0.758 | -0.0233
15 | ATCTCTAGGTAACCAAGTTCATTGAATGCCGAAC | 3.59 | 3.08 | 1.78 | 1.57 | 1.37 | 3.97 | 7.05 | 1.72 | 1.19 | 1.75 | 2.07 | 1.42 | 1.35 | 2.39 | 1.29 | 2.2 | 1.25 | 5.53
16 | GCTAGCAGGCCATTTGGGTCACTCAATGACGGGC | 1.95 | 2.3 | -1.31 | -1.12 | -0.589 | 0.628 | 0.0652 | 0.69 | -0.931 | 1.63 | 2 | 1.11 | 1.55 | 0.0537 | 0.821 | 1.94 | 0.534 | 0.524
17 | CCTTACGGGTCACTGACAGGTTGTAGCATTTGGA | 3.45 | 3.69 | 0.239 | -0.219 | 2.3 | 3.28 | -0.0802 | 4.11 | 0.949 | 3.79 | 3.13 | 5.06 | 4.23 | 2.01 | 4.67 | 2.65 | 0.174 | 0.754
18 | TCTCGGAGGACACGCAAGGTCAGAGCTCGACATC | 1.62 | 1.03 | -0.531 | -0.649 | 0.657 | 2.67 | 0.389 | 2.61 | 0.379 | 3.4 | 3.96 | 3.16 | 3.84 | 1.23 | 2.01 | 4.25 | 2.64 | 1.06
19 | TCGAGTAGGTTAGGGGCATTCGGAATGGCGTCGA | 1.94 | 1.69 | -0.634 | -0.223 | 0.203 | 0.507 | -0.0899 | 0.497 | -0.724 | 1.09 | 0.742 | 0.5 | -0.0301 | 0.0579 | 0.52 | 0.777 | 0.132 | 0.956
20 | AGTCAAAGTTCACTAGGTAACGTATGATTCAGCT | 2.65 | 4.66 | 1.13 | 1.39 | 2.15 | 3.83 | 2.69 | 2.93 | 1.04 | 4.76 | 3.72 | 4.86 | 5.88 | 4.22 | 3.76 | 2 | 0.141 | 3.34
21 | CGTCCAAGGTCATAGGAGGTCAGTGACGACAGAT | 3.6 | 4.57 | 0.237 | 0.133 | 5.09 | 6.69 | 4.69 | 6.08 | 2.29 | 5.44 | 5.23 | 6.83 | 7.27 | 4.28 | 7.54 | 5.3 | 3.25 | 4.76
22 | GCGACTGCGGCATCAGCAGGTTACCATAACTTAA | -0.255 | -0.657 | -1.23 | -0.596 | -0.378 | -0.379 | -0.376 | -0.0824 | -0.219 | -0.277 | 0.0981 | -0.378 | -0.604 | -0.332 | 0.0443 | 0.0329 | 0.0125 | -0.566
23 | GCTGCTAGGTCAACTGATGGTCAGCTACAGCTCG | 4.96 | 3.94 | -0.525 | -0.577 | 1.97 | 1.62 | -0.454 | 2.71 | -0.247 | 4.15 | 3.81 | 5.01 | 5.31 | 1.56 | 2.82 | 2.94 | 0.9 | 0.228

— the supplement of paper PMC6555819
